# Source: PubChem BioAssay (NCI)
# Compounds without any hit were thinned out: in the full panel of roughly 79,000, 15% have a hit. Unmarked numbers belong to inactive results. The source made the active and inactive calls. No stated cut-off is given here; in the data, active means growth inhibition above about 70%; inactive means the rest.
# Key:
# [1] = NCI Yeast Anticancer Drug Screen. Data for the rad52 strain (AID 147);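 further: 0% = growth of vehicle-treated control cultures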; settings: S. cerevisiae rad52 mutant growth inhibition, active compounds read high
# How it was run: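 Vehicle-treated cultures served as the reference for growth inhibition of compound-exposed yeast bearing a DNA repair mutation.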
# [2] = NCI Yeast Anticancer Drug Screen. Data for the wt1 strain (AID 149);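 further: 0% = growth of vehicle-treated wt1 cultures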; settings: S. cerevisiae wt1 strain (SPY 50644) growth inhibition, active compounds read high
# How it was run: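 Readout: yeast growth inhibition, normalised to vehicle controls, in the wt1 strain exposed to test compounds.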
# [3] = NCI Yeast Anticancer Drug Screen. Data for the rad50EPP+ strain (AID 151);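 further: 0% = growth of vehicle-treated control cultures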; settings: S. cerevisiae rad50 mutant strain, active compounds read high
# How it was run: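 In this screen, rad50EPP+ yeast were exposed to compounds. Growth inhibition was scored against vehicle-treated controls.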
# [4] = NCI Yeast Anticancer Drug Screen. Data for the rad50 strain (AID 155);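 further: 0% = growth of vehicle-only cultures of the same strain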; settings: S. cerevisiae rad50 strain growth inhibition, active compounds read high
# How it was run: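 Compounds were tested on a yeast strain with an engineered DNA damage repair alteration; the reported value is growth inhibition normalised to vehicle treatment.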
# [5] = NCI Yeast Anticancer Drug Screen. Data for the mec2-1 strain (AID 157); settings: S. cerevisiae mec2-1 strain, active compounds read high
# How it was run: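 Vehicle-treated cultures served as reference for growth inhibition of compound-exposed mec2-1 yeast.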
# [6] = NCI Yeast Anticancer Drug Screen. Data for the rad14 strain (AID 159);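 further: 0% = growth of vehicle-treated control cultures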; settings: S. cerevisiae rad14 strain growth inhibition, active compounds read high
# How it was run: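 Compound-treated yeast with a defined DNA-repair lesion; growth inhibition normalised to vehicle-treated cultures.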
# [7] = NCI Yeast Anticancer Drug Screen. Data for the sgs1 mgt1 strain (AID 161);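 further: 0% = growth of cultures given vehicle only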; settings: S. cerevisiae sgs1 mgt1 strain, active compounds read high
# How it was run: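 Genetically altered yeast, compound exposure, growth inhibition relative to vehicle.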
# [8] = NCI Yeast Anticancer Drug Screen. Data for the CLN2oe strain (AID 163);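 further: 0% = growth of vehicle-only control cultures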; settings: S. cerevisiae CLN2oe strain, active compounds read high
# How it was run: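 Inhibition relative to vehicle-treated yeast is reported. Cells: strain with genetic alteration in cell-cycle control, grown with compound.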
# [9] = NCI Yeast Anticancer Drug Screen. Data for the cln2 rad14 strain (AID 165);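 further: 0% = growth equal to vehicle treated cultures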; settings: S. cerevisiae cln2 rad14 strain, active compounds read high
# How it was run: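 Each compound was tested on cln2 rad14 yeast. Inhibition of growth was calculated against vehicle-exposed controls.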
# [10] = NCI Yeast Anticancer Drug Screen. Data for the bub3 strain (AID 167); settings: S. cerevisiae bub3 mutant strain, active compounds read high
# How it was run: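 Growth of a checkpoint-deficient yeast mutant is measured after compound exposure. Values represent inhibition relative to vehicle.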
# [11] = NCI Yeast Anticancer Drug Screen. Data for the wt2 strain (AID 169);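 further: 0% = growth of vehicle-treated yeast cultures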; settings: S. cerevisiae wt2 strain growth inhibition, active compounds read high
# How it was run: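 Inhibition of yeast growth was determined after compound treatment, normalised to controls receiving only vehicle.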
# [12] = NCI Yeast Anticancer Drug Screen. Data for the mlh1 strain (AID 171);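 further: 0% = growth of vehicle-treated control cultures of the same strain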; settings: S. cerevisiae mlh1 strain growth inhibition, active compounds read high
# How it was run: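 Vehicle-normalised growth inhibition of a repair- or checkpoint-altered yeast strain following compound treatment.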
# [13] = NCI Yeast Anticancer Drug Screen. Data for the sgs1 strain (AID 173);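 further: 0% = growth of vehicle-only control cultures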; settings: S. cerevisiae sgs1 mutant, active compounds read high
# How it was run: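 Screen format: yeast with repair or checkpoint alterations, compound exposure, growth read relative to vehicle.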
# [14] = NCI Yeast Anticancer Drug Screen. Data for the mlh1 rad18 strain (AID 175); settings: S. cerevisiae mlh1 rad18 strain growth inhibition, active compounds read high
# How it was run: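 Vehicle-treated cultures served as the reference for growth inhibition in a yeast strain carrying DNA damage repair alterations exposed to each compound.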
# [15] = NCI Yeast Anticancer Drug Screen. Data for the rad18 strain (AID 177); settings: S. cerevisiae rad18 mutant growth inhibition, active compounds read high
# How it was run: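 Test articles were incubated with altered yeast defective in DNA damage repair. Results are given as inhibition of growth versus vehicle.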
# [16] = NCI Yeast Anticancer Drug Screen. Data for the mgt1 strain (AID 153); settings: S. cerevisiae mgt1 mutant growth inhibition, active compounds read high
# How it was run: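 mgt1 strain exposed; growth vs vehicle control recorded as inhibition.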
# [17] = at 5.0 µM (retest, dose inferred, filed as 0.5)
# [18] = at 50.0 µM (retest, dose inferred, filed as 5.0)
smiles,measurement,setting,value
Cc1ccc2nc(N/N=C/c3ccc(C)s3)cc(C)c2c1,growth inhibition,[1]; at 1.2 µM,-26%
same,growth inhibition,[1]; at 3.7 µM,-40%
same,growth inhibition,[1]; at 11.0 µM,-47%
same,growth inhibition,[1]; at 33.0 µM,98% (active)
same,growth inhibition,[1]; at 100.0 µM,98% (active)
same,growth inhibition,[2]; at 1.2 µM,-27%
same,growth inhibition,[2]; at 3.7 µM,-18%
same,growth inhibition,[2]; at 11.0 µM,1%
same,growth inhibition,[2]; at 33.0 µM,99% (active)
same,growth inhibition,[2]; at 100.0 µM,94% (active)
same,growth inhibition,[3]; at 1.2 µM,-15%
same,growth inhibition,[3]; at 3.7 µM,-5%
same,growth inhibition,[3]; at 11.0 µM,2%
same,growth inhibition,[3]; at 33.0 µM,44%
same,growth inhibition,[3]; at 100.0 µM,70% (active)
same,growth inhibition,[4]; at 1.2 µM,-2%
same,growth inhibition,[4]; at 3.7 µM,-22%
same,growth inhibition,[4]; [17],22%
same,growth inhibition,[4]; at 11.0 µM,-1%
same,growth inhibition,[4]; at 33.0 µM,99% (active)
same,growth inhibition,[4]; [18],98% (active)
same,growth inhibition,[4]; at 50.0 µM,89.7% (active)
same,growth inhibition,[4]; at 100.0 µM,93% (active)
same,growth inhibition,[5]; at 1.2 µM,-23%
same,growth inhibition,[5]; at 3.7 µM,-17%
same,growth inhibition,[5]; [17],12%
same,growth inhibition,[5]; at 11.0 µM,-19%
same,growth inhibition,[5]; at 33.0 µM,99% (active)
same,growth inhibition,[5]; [18],99% (active)
same,growth inhibition,[5]; at 50.0 µM,92.7% (active)
same,growth inhibition,[5]; at 100.0 µM,96% (active)
same,growth inhibition,[6]; at 1.2 µM,-32%
same,growth inhibition,[6]; at 3.7 µM,-18%
same,growth inhibition,[6]; at 11.0 µM,0%
same,growth inhibition,[6]; at 33.0 µM,99% (active)
same,growth inhibition,[6]; at 100.0 µM,98% (active)
same,growth inhibition,[7]; [17],10%
same,growth inhibition,[7]; [18],9%
same,growth inhibition,[7]; at 50.0 µM,91.8% (active)
same,growth inhibition,[8]; at 1.2 µM,5%
same,growth inhibition,[8]; at 3.7 µM,-5%
same,growth inhibition,[8]; at 11.0 µM,7%
same,growth inhibition,[8]; at 33.0 µM,99% (active)
same,growth inhibition,[8]; at 100.0 µM,93% (active)
same,growth inhibition,[9]; [17],17%
same,growth inhibition,[9]; [18],-18%
same,growth inhibition,[9]; at 50.0 µM,90.8% (active)
same,growth inhibition,[10]; at 1.2 µM,-6%
same,growth inhibition,[10]; at 3.7 µM,5%
same,growth inhibition,[10]; [17],7%
same,growth inhibition,[10]; at 11.0 µM,15%
same,growth inhibition,[10]; at 33.0 µM,99% (active)
same,growth inhibition,[10]; [18],-10%
same,growth inhibition,[10]; at 50.0 µM,91.7% (active)
same,growth inhibition,[10]; at 100.0 µM,95% (active)
same,growth inhibition,[11]; at 1.2 µM,9%
same,growth inhibition,[11]; at 3.7 µM,6%
same,growth inhibition,[11]; at 11.0 µM,30%
same,growth inhibition,[11]; at 33.0 µM,99% (active)
same,growth inhibition,[11]; at 100.0 µM,96% (active)
same,growth inhibition,[12]; at 1.2 µM,-18%
same,growth inhibition,[12]; at 3.7 µM,-28%
same,growth inhibition,[12]; at 11.0 µM,-10%
same,growth inhibition,[12]; at 33.0 µM,99% (active)
same,growth inhibition,[12]; at 100.0 µM,99% (active)
same,growth inhibition,[13]; at 1.2 µM,-12%
same,growth inhibition,[13]; at 3.7 µM,-19%
same,growth inhibition,[13]; at 11.0 µM,-1%
same,growth inhibition,[13]; at 33.0 µM,99% (active)
same,growth inhibition,[13]; at 100.0 µM,93% (active)
same,growth inhibition,[14]; [17],31%
same,growth inhibition,[14]; [18],98% (active)
same,growth inhibition,[14]; at 50.0 µM,91.2% (active)
same,growth inhibition,[15]; at 1.2 µM,-8%
same,growth inhibition,[15]; at 3.7 µM,-1%
same,growth inhibition,[15]; at 11.0 µM,2%
same,growth inhibition,[15]; at 33.0 µM,99% (active)
same,growth inhibition,[15]; at 100.0 µM,93% (active)
O=[N+]([O-])C(=C(NCc1ccccc1)NCc1ccccc1)C(Cl)=C(Cl)Cl,growth inhibition,[2]; at 1.2 µM,1%
same,growth inhibition,[2]; at 3.7 µM,2%
same,growth inhibition,[2]; at 11.0 µM,7%
same,growth inhibition,[2]; at 33.0 µM,10%
same,growth inhibition,[2]; at 100.0 µM,41%
same,growth inhibition,[3]; at 1.2 µM,3%
same,growth inhibition,[3]; at 3.7 µM,18%
same,growth inhibition,[3]; at 11.0 µM,56%
same,growth inhibition,[3]; at 33.0 µM,83% (active)
same,growth inhibition,[3]; at 100.0 µM,85% (active)
same,growth inhibition,[16]; at 1.2 µM,-2%
same,growth inhibition,[16]; at 3.7 µM,3%
same,growth inhibition,[16]; at 11.0 µM,5%
same,growth inhibition,[16]; at 33.0 µM,29%
same,growth inhibition,[16]; at 100.0 µM,62%
same,growth inhibition,[4]; at 1.2 µM,1%
same,growth inhibition,[4]; at 3.7 µM,1%
same,growth inhibition,[4]; [17],-8%
same,growth inhibition,[4]; at 11.0 µM,6%
same,growth inhibition,[4]; at 33.0 µM,13%
same,growth inhibition,[4]; [18],57%
same,growth inhibition,[4]; at 50.0 µM,26.6%
same,growth inhibition,[4]; at 100.0 µM,52%
same,growth inhibition,[5]; at 1.2 µM,-1%
same,growth inhibition,[5]; at 3.7 µM,0%
same,growth inhibition,[5]; [17],-7%
same,growth inhibition,[5]; at 11.0 µM,4%
same,growth inhibition,[5]; at 33.0 µM,14%
same,growth inhibition,[5]; [18],24%
same,growth inhibition,[5]; at 50.0 µM,23.6%
same,growth inhibition,[5]; at 100.0 µM,54%
same,growth inhibition,[6]; at 1.2 µM,-4%
same,growth inhibition,[6]; at 3.7 µM,-3%
same,growth inhibition,[6]; at 11.0 µM,1%
same,growth inhibition,[6]; at 33.0 µM,11%
same,growth inhibition,[6]; at 100.0 µM,56%
same,growth inhibition,[7]; [17],2%
same,growth inhibition,[7]; [18],45%
same,growth inhibition,[7]; at 50.0 µM,66%
same,growth inhibition,[8]; at 1.2 µM,-5%
same,growth inhibition,[8]; at 3.7 µM,-3%
same,growth inhibition,[8]; at 11.0 µM,6%
same,growth inhibition,[8]; at 33.0 µM,14%
same,growth inhibition,[8]; at 100.0 µM,62%
same,growth inhibition,[9]; [17],40%
same,growth inhibition,[9]; [18],55%
same,growth inhibition,[9]; at 50.0 µM,64.2%
same,growth inhibition,[10]; at 1.2 µM,-5%
same,growth inhibition,[10]; at 3.7 µM,-9%
same,growth inhibition,[10]; [17],0%
same,growth inhibition,[10]; at 11.0 µM,0%
same,growth inhibition,[10]; at 33.0 µM,5%
same,growth inhibition,[10]; [18],42%
same,growth inhibition,[10]; at 50.0 µM,33%
same,growth inhibition,[10]; at 100.0 µM,49%
same,growth inhibition,[11]; at 1.2 µM,1%
same,growth inhibition,[11]; at 3.7 µM,2%
same,growth inhibition,[11]; at 11.0 µM,9%
same,growth inhibition,[11]; at 33.0 µM,19%
same,growth inhibition,[11]; at 100.0 µM,70% (active)
same,growth inhibition,[12]; at 1.2 µM,4%
same,growth inhibition,[12]; at 3.7 µM,1%
same,growth inhibition,[12]; at 11.0 µM,9%
same,growth inhibition,[12]; at 33.0 µM,25%
same,growth inhibition,[12]; at 100.0 µM,85% (active)
same,growth inhibition,[13]; at 1.2 µM,1%
same,growth inhibition,[13]; at 3.7 µM,7%
same,growth inhibition,[13]; at 11.0 µM,15%
same,growth inhibition,[13]; at 33.0 µM,39%
same,growth inhibition,[13]; at 100.0 µM,83% (active)
same,growth inhibition,[14]; [17],12%
same,growth inhibition,[14]; [18],83% (active)
same,growth inhibition,[14]; at 50.0 µM,81.5% (active)
